Reference: PubChem BioAssay (NCATS)
Results filed as inconclusive are left out. The call rests on the fitted dose curve; in most records, active means well fitted activation curve with a large enough effect; inconclusive means small, poorly fitted or top-dose-only effect; inactive means no such curve, though single readings can be large or run the other way.

biological target: Rap guanine nucleotide exchange factor 3 (Homo sapiens) (UniProt O95398); test: Confirmatory qHTS for agonist of cAMP-regulated guanine nucleotide exchange factor 3 (EPAC1) (AID 1645881); conditions: EPAC1 Rap1B BODIPY-GDP exchange fluorescence; series mostly up to 154 µM; activation: at the top concentration;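 further: EPAC1 catalysed release of BODIPY-GDP from Rap1B seen as fluorescence loss; 100% = effect of cAMP agonist control; nearly all actives have a fitted effect of over 75% in size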
Sequence (O95398 whole entry, looked up): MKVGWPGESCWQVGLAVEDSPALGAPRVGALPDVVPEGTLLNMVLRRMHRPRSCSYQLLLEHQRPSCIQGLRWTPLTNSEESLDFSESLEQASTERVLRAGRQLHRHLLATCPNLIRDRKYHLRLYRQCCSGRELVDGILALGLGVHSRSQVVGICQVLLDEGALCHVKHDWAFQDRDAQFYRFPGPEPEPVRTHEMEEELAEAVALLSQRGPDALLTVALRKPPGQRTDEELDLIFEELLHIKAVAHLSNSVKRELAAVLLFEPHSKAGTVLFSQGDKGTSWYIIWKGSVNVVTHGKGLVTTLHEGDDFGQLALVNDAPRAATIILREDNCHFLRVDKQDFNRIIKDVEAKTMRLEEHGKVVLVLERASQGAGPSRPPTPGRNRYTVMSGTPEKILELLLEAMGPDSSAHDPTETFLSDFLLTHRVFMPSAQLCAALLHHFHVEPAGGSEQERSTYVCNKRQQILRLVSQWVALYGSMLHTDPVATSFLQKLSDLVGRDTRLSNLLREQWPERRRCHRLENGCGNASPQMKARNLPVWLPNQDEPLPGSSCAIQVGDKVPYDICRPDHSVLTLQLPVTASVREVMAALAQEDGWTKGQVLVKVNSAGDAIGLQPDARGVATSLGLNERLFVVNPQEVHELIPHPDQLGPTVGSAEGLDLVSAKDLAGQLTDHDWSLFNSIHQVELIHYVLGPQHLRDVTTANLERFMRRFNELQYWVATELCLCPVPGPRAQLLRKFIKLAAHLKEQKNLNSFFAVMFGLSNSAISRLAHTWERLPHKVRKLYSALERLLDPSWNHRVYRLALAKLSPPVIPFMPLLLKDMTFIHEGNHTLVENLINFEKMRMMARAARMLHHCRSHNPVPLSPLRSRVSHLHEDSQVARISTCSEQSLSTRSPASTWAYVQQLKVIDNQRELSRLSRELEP

activation, inactive:
COc1ccccc1C(CCN(Cc1ccccc1)C(C)=O)c1ccco1 (stereo not given) 11.3%
CCCN1C(=O)c2ccccc2NC1c1ccc(Cl)c(Cl)c1 (stereo not given) 7.92%
COc1ccc(CCn2c(=N)c(C(=O)NC3CCCCC3)cc3c(=O)n4ccccc4nc32)cc1 -69%
CCCCN(C(=O)Cn1ncc(Cl)c(Cl)c1=O)c1c(N)n(CC(C)C)c(=O)[nH]c1=O -9.87%
O=S(=O)(NCCC1=CCCCC1)c1ccc(OC(F)(F)F)cc1 -23.9%
O=C(/C=C/c1ccc(Br)o1)NCc1ccccc1 2.26%
Cc1ccc(/C=C/C(=O)Nc2nnc(SCc3ccc(C#N)cc3)s2)o1 -6.66%
COc1ccc(C(=O)NC2(C(F)(F)F)NC(=O)N(CCCc3ccccc3)C2=O)c(OC)c1OC (stereo not given) -3.14%
O=C(CSc1nc(-c2ccc(F)cc2)nc2ccc(F)cc12)Nc1cccc(C(=O)O)c1 15.7%
COc1ccc(C2=NN(c3ccccc3)C(c3cn(CCC(=O)O)nc3-c3ccccc3)C2)cc1 (stereo not given) -0.516%
C=CCc1ccccc1OCCSc1nc(-c2ccc(C(C)(C)C)cc2)nc2cc(=O)[nH]n12 -44.8%
Cc1ccc2oc(=O)n(CCOc3ccccc3C)c2c1 13.4%
COc1cc2c(cc1OC)C(c1cccs1)N(C(=O)C(C)C)CC2 (stereo not given) 16.9%
COc1ccc2c(c1)c(=O)oc1c(C)c(OCc3cc(C(=O)O)oc3C)ccc12 9.22%
Cc1ccc(Cc2cnc(N3C(=N)SC(c4ccccc4)C3=O)s2)cc1 (stereo not given) 3.83%
O=C(CSc1nc(-c2ccccc2)nc2c1Cc1ccccc1O2)Nc1ccc(C(=O)O)cc1 13.7%
COc1ccccc1Cc1c(-c2ccco2)nc2c(C)cc(Br)cn12 3.37%
CCc1ccc(OCC2c3cc(OC)c(OC)cc3CCN2C(C)=O)cc1 (stereo not given) 12.3%
CC1(Cc2cc(Cl)ccc2C(F)(F)F)C(=O)Nc2cc(F)ccc21 (stereo not given) -7.42%
Cc1cccc(CN2C(=O)c3ccccc3Sc3ccc(C(=O)N4CCCC4)cc32)c1 0.932%
CCOC(=O)N1CCC(Nc2nc3ccccc3n3cnnc23)CC1 -10.9%
CC(C)c1ccc(S(=O)(=O)Nc2ccc3c(c2)OCO3)cc1 14.3%
O=C(Nc1cc(C(F)(F)F)ccc1Cl)c1nc2ccccc2nc1N1CCCCC1 12.9%
CCOC(=O)C(C(C)C)C(N)Cc1ccc(F)cc1 (stereo not given) 7.84%
CCCCOc1cccc(C2C(C(=O)c3ccc(C)o3)=C(O)C(=O)N2c2nnc(C)s2)c1 (stereo not given) -44%
COc1ccc(-c2[nH]c(-c3ccc(F)cc3)nc2SCC(=O)Nc2ccc(OC)c(OC)c2)cc1 -16.2%
CCCc1nc2c(Cl)cc(C(F)(F)F)cn2c1Cc1ccc(OC)cc1C 0.84%
O=C(O)C1CC(c2ccc(F)cc2)=NO1 (stereo not given) -2.49%
COc1cccc(OCc2cc(/C=N/Nc3ccc(C(=O)O)cc3)ccc2OC)c1 3.2%
CC(C)(C)C(=O)Nc1cccc(C(=O)OCc2cc(=O)n3nc(C4CCCCC4)sc3n2)c1 1.97%
c1cc(-c2cc3nc(NC4CCCCC4)ccn3n2)ccc1OCCN1CCOCC1 17.8%
CC(=O)c1c(C)[nH]c(C(=O)OCC(=O)c2ccc3c(c2)NC(=O)CO3)c1C -2.17%
Cc1nc2c(C(=O)NCc3ccc(F)cc3)c[nH]n2c(=O)c1Cl -9.16%
CC(=O)Nc1ccc(NC(=S)NC(=O)/C=C/c2ccco2)cc1 3.72%
Cn1c(/N=C/c2c(O)ccc3ccccc23)nc2ccccc21 17.2%
O=C(O)COc1ccc(/C=N/NC(=O)c2ccc(-c3csc(Nc4ccc(Cl)cc4)n3)cc2)cc1 19.3%
O=c1cc(CSc2nc3ccccc3c(=O)[nH]2)c2ccc(O)cc2o1 6.95%
O=C(CCC(=O)N1CCSc2ccccc21)NCc1cccc(Br)c1 11.6%
COc1ccc(/C=C2/SC(=O)N(CCC(=O)Nc3ccc(S(=O)(=O)Nc4nccs4)cc3)C2=O)cc1 -13.3%
CCCn1nc([N+](=O)[O-])c(C(C#N)c2nc3ccccc3o2)c(Cl)c1=O (stereo not given) -7.93%

biological target: Rap guanine nucleotide exchange factor 4 (Homo sapiens) (UniProt Q8WZA2); test: Confirmatory qHTS for agonist of cAMP-regulated guanine nucleotide exchange factor 4 (EPAC2) (AID 1645884); conditions: EPAC2 GEF activity, Rap1B-BODIPY-GDP fluorescence; series mostly up to 154 µM; activation: at the top concentration;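 further: nucleotide exchange releases bodipy-GDP from Rap1 and this lowers its fluorescence; on the % scale 0 is the no-effect control and ±100 the full control effect; nearly all actives have a fitted effect of over 65% in size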
Sequence (Q8WZA2 whole entry, looked up): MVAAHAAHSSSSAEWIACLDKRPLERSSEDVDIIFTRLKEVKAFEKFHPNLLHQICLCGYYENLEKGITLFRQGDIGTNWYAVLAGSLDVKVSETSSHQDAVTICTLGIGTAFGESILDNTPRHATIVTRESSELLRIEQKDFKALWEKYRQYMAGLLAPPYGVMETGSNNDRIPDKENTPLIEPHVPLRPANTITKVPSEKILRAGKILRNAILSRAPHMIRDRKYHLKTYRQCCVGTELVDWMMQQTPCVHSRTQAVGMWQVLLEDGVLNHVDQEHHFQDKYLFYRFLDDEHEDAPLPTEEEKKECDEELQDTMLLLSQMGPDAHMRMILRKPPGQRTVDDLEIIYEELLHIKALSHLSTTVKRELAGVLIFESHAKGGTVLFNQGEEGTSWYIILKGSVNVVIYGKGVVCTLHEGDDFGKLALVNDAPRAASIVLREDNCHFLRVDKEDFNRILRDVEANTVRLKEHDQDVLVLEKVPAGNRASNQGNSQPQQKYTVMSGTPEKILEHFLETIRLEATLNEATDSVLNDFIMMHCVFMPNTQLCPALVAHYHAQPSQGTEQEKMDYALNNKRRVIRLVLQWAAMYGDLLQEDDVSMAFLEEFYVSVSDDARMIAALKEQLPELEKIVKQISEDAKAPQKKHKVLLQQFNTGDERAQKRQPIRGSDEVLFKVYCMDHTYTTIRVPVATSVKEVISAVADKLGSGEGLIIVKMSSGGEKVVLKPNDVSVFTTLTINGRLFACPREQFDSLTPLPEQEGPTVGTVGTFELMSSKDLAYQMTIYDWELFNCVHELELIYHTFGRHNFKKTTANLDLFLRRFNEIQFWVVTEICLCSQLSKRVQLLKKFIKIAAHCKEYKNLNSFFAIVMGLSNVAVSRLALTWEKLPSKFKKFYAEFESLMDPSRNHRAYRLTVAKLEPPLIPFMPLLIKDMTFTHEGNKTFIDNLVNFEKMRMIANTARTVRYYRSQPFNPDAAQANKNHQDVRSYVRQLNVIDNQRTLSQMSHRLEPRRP

activation, inactive:
COc1ccccc1C(CCN(Cc1ccccc1)C(C)=O)c1ccco1 (stereo not given) 8.17% [at 17.1 µM, percent relative to cAMP agonist control]
CCCN1C(=O)c2ccccc2NC1c1ccc(Cl)c(Cl)c1 (stereo not given) 5.07% [at 17.1 µM, percent relative to cAMP agonist control]
COc1ccc(CCn2c(=N)c(C(=O)NC3CCCCC3)cc3c(=O)n4ccccc4nc32)cc1 -154%
CCCCN(C(=O)Cn1ncc(Cl)c(Cl)c1=O)c1c(N)n(CC(C)C)c(=O)[nH]c1=O 3.26% [at 17.1 µM, percent relative to cAMP agonist control]
O=S(=O)(NCCC1=CCCCC1)c1ccc(OC(F)(F)F)cc1 -1.46% [at 17.1 µM, percent relative to cAMP agonist control]
O=C(/C=C/c1ccc(Br)o1)NCc1ccccc1 -1.62% [at 17.1 µM, percent relative to cAMP agonist control]
Cc1ccc(/C=C/C(=O)Nc2nnc(SCc3ccc(C#N)cc3)s2)o1 -6.18%
COc1ccc(C(=O)NC2(C(F)(F)F)NC(=O)N(CCCc3ccccc3)C2=O)c(OC)c1OC (stereo not given) 12.9% [at 17.1 µM, percent relative to cAMP agonist control]
O=C(CSc1nc(-c2ccc(F)cc2)nc2ccc(F)cc12)Nc1cccc(C(=O)O)c1 2.05%
COc1ccc(C2=NN(c3ccccc3)C(c3cn(CCC(=O)O)nc3-c3ccccc3)C2)cc1 (stereo not given) -2.37%
C=CCc1ccccc1OCCSc1nc(-c2ccc(C(C)(C)C)cc2)nc2cc(=O)[nH]n12 -47.5% [at 83.8 µM, percent relative to cAMP agonist control]
Cc1ccc2oc(=O)n(CCOc3ccccc3C)c2c1 11.2% [at 17.1 µM, percent relative to cAMP agonist control]
COc1cc2c(cc1OC)C(c1cccs1)N(C(=O)C(C)C)CC2 (stereo not given) 9.31%
COc1ccc2c(c1)c(=O)oc1c(C)c(OCc3cc(C(=O)O)oc3C)ccc12 -2.55%
Cc1ccc(Cc2cnc(N3C(=N)SC(c4ccccc4)C3=O)s2)cc1 (stereo not given) 9.77% [at 17.1 µM, percent relative to cAMP agonist control]
O=C(CSc1nc(-c2ccccc2)nc2c1Cc1ccccc1O2)Nc1ccc(C(=O)O)cc1 9.63%
COc1ccccc1Cc1c(-c2ccco2)nc2c(C)cc(Br)cn12 7.54% [at 17.1 µM, percent relative to cAMP agonist control]
CCc1ccc(OCC2c3cc(OC)c(OC)cc3CCN2C(C)=O)cc1 (stereo not given) 1.59%
CC1(Cc2cc(Cl)ccc2C(F)(F)F)C(=O)Nc2cc(F)ccc21 (stereo not given) 5.2% [at 17.1 µM, percent relative to cAMP agonist control]
Cc1cccc(CN2C(=O)c3ccccc3Sc3ccc(C(=O)N4CCCC4)cc32)c1 0% [at 83.8 µM, percent relative to cAMP agonist control]
CCOC(=O)N1CCC(Nc2nc3ccccc3n3cnnc23)CC1 3.86% [at 17.1 µM, percent relative to cAMP agonist control]
CC(C)c1ccc(S(=O)(=O)Nc2ccc3c(c2)OCO3)cc1 7.9%
O=C(Nc1cc(C(F)(F)F)ccc1Cl)c1nc2ccccc2nc1N1CCCCC1 -52% [at 83.8 µM, percent relative to cAMP agonist control]
CCOC(=O)C(C(C)C)C(N)Cc1ccc(F)cc1 (stereo not given) 0.479%
CCCCOc1cccc(C2C(C(=O)c3ccc(C)o3)=C(O)C(=O)N2c2nnc(C)s2)c1 (stereo not given) -50.9%
COc1ccc(-c2[nH]c(-c3ccc(F)cc3)nc2SCC(=O)Nc2ccc(OC)c(OC)c2)cc1 0% [at 83.8 µM, percent relative to cAMP agonist control]
CCCc1nc2c(Cl)cc(C(F)(F)F)cn2c1Cc1ccc(OC)cc1C 5.33% [at 17.1 µM, percent relative to cAMP agonist control]
O=C(O)C1CC(c2ccc(F)cc2)=NO1 (stereo not given) -14.9% [at 17.1 µM, percent relative to cAMP agonist control]
COc1cccc(OCc2cc(/C=N/Nc3ccc(C(=O)O)cc3)ccc2OC)c1 6.81% [at 17.1 µM, percent relative to cAMP agonist control]
CC(C)(C)C(=O)Nc1cccc(C(=O)OCc2cc(=O)n3nc(C4CCCCC4)sc3n2)c1 -15.7% [at 83.8 µM, percent relative to cAMP agonist control]
c1cc(-c2cc3nc(NC4CCCCC4)ccn3n2)ccc1OCCN1CCOCC1 0%
CC(=O)c1c(C)[nH]c(C(=O)OCC(=O)c2ccc3c(c2)NC(=O)CO3)c1C -15.5%
Cc1nc2c(C(=O)NCc3ccc(F)cc3)c[nH]n2c(=O)c1Cl -18.7%
CC(=O)Nc1ccc(NC(=S)NC(=O)/C=C/c2ccco2)cc1 -4.32%
Cn1c(/N=C/c2c(O)ccc3ccccc23)nc2ccccc21 11.7%
O=C(O)COc1ccc(/C=N/NC(=O)c2ccc(-c3csc(Nc4ccc(Cl)cc4)n3)cc2)cc1 -18.7%
O=c1cc(CSc2nc3ccccc3c(=O)[nH]2)c2ccc(O)cc2o1 3.4%
O=C(CCC(=O)N1CCSc2ccccc21)NCc1cccc(Br)c1 9.98% [at 17.1 µM, percent relative to cAMP agonist control]
COc1ccc(/C=C2/SC(=O)N(CCC(=O)Nc3ccc(S(=O)(=O)Nc4nccs4)cc3)C2=O)cc1 -21.9%
CCCn1nc([N+](=O)[O-])c(C(C#N)c2nc3ccccc3o2)c(Cl)c1=O (stereo not given) -21.9%
